Results as given in PubChem BioAssay AID1347419 (Sanford-Burnham Center for Chemical Genomics, 2020).
About 820 (0.83%) of roughly 99,000 compounds were called active.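 The calls were made as follows: active = Z-score of -3 or lower, scaled per plate to the spread of control and sample wells; inactive = z-score above -3.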 Only a selection was taken, and actives are over-represented in it overall.

target: Protein-tyrosine kinase 2-beta (Homo sapiens) (UniProt Q14289); assay: Pyk2 FERM oligomerization blockers – Q293 cells, FERM NanoBiT luminescence, HTS, primary screen (AID 1347419); parameters: dose or concentration left out as unconfirmed; details: stronger effect = lower value;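 also: the deposit names both 25 µM and 10 µM; negative z-score means lost luminescence so less FERM oligomerization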
Sequence (Q14289 whole entry, looked up): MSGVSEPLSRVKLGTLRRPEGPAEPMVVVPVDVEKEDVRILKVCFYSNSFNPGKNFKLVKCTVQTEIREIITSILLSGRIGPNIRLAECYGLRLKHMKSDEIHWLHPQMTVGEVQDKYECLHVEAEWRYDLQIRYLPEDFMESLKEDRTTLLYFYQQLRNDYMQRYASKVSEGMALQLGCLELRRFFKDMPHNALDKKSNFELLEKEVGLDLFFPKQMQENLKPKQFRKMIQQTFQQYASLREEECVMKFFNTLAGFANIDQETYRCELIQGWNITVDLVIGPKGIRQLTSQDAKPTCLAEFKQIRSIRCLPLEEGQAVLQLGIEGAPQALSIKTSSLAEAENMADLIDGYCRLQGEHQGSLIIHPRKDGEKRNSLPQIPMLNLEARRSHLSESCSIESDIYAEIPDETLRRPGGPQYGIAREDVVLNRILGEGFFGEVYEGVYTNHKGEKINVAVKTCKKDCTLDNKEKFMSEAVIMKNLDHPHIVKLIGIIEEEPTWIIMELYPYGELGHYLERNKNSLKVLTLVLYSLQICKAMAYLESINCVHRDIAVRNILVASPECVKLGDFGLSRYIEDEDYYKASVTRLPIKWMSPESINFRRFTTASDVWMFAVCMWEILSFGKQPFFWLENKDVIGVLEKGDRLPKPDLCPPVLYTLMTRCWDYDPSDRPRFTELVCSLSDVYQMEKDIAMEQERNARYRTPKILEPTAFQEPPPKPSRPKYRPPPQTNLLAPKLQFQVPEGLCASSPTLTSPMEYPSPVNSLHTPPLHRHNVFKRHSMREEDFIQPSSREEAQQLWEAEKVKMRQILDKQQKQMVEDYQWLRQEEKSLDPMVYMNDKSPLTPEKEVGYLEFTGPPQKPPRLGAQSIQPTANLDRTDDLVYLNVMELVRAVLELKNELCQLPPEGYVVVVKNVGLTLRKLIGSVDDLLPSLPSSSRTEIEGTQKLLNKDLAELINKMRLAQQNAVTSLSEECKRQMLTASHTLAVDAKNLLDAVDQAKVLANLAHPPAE

| SMILES | z-score |
| --- | --- |
| Nc1ccc(-c2nnc(-c3ccc(-c4ccccc4)cc3)o2)cc1 | -3.38 (active) |
| COc1cccc2c1CCC(NC(C)=O)C2=O (configuration not stated) | 0.78 (inactive) |
| Brc1ccc(-c2nnc(-c3ccccc3)o2)o1 | -0.77 (inactive) |
| CCCCC(=O)Nc1ccc2c(c1)OCCO2 | -0.26 (inactive) |
| COc1ccc(N2C(=O)CNC2=S)cc1 | 0.4 (inactive) |
| CCCC(=O)N1c2ccccc2NC2=C(C(=O)CCC2)C1c1ccc(F)cc1 (configuration not stated) | -0.82 (inactive) |
| Cc1nc2ccccc2n1CC(=O)N/N=C/c1cccs1 | 0.4 (inactive) |
| COc1ccccc1NC(=O)C1=C(C)Nc2nc3ccccc3n2C1c1cccs1 (configuration not stated) | -0.65 (inactive) |
| CCOC(=O)C1=C(C)NC(C)=C(C(=O)OCC)C1c1ccccn1 | 1.06 (inactive) |
| Cc1ccc(C(=O)Cc2nnc(C)s2)cc1 | 0.12 (inactive) |
| CC(C)Nc1nnc(SCC(=O)c2c[nH]c3ccccc23)s1 | 0.14 (inactive) |
| CC1CCN(C(=S)NC2CC3CCC2C3)CC1 (configuration not stated) | -0.08 (inactive) |
| Cc1nc(-c2ccc(NC(=O)c3cccs3)cc2)cs1 | -0.41 (inactive) |
| CC(NC(=O)COC(=O)C1CCN(S(=O)(=O)c2ccccc2C(F)(F)F)CC1)c1ccccc1 (configuration not stated) | -0.04 (inactive) |
| CC(=O)Cc1nsc(NC(=O)c2ccc(COc3ccc(C)cc3)o2)n1 | -0.45 (inactive) |
| COCCn1nnnc1C(c1ccccc1Cl)N1CCN(c2ccccc2OC)CC1 (configuration not stated) | 0.11 (inactive) |
| Cc1cc(OCCN2CCCC2)cc(C(C)C)c1 | 1.27 (inactive) |
| CC(C)NC(=O)C(=O)NCCCOC(C)C | 0.05 (inactive) |
| Cc1ccc(S(=O)(=O)N(CC(=O)N/N=C/c2ccc(F)cc2)c2cccc3cccnc23)cc1 | -0.75 (inactive) |
| CN1/C(=c2/s/c(=C3/C(=O)N(c4ccccc4)NC3=Nc3ccccc3)n(C)c2=O)C(C)(C)c2ccccc21 | -3.22 (active) |
| COc1cc(C(=O)Nc2nccs2)cc(OC)c1OC | -2.06 (inactive) |
| CCCn1c(C)cc(C(=O)COC(=O)c2c(C)nn(-c3ccccc3)c2C)c1C | 1.05 (inactive) |
| COc1ccc(N(CC(=O)N/N=C/c2cccc3c2OCCO3)S(=O)(=O)c2ccc(NC(C)=O)cc2)cc1 | -3.71 (active) |

| SMILES | z-score |
| --- | --- |
| Cc1ccc(NC(=O)NC(=O)CSc2nnc(-c3ccc(OC(F)F)cc3)n2N)c(C)c1 | -0.1 (inactive) |
| Fc1ccccc1C(c1nnnn1Cc1ccc2c(c1)OCO2)N1CCN(Cc2ccccc2)CC1 (configuration not stated) | -3.73 (active) |
| COc1ccc(S(=O)(=O)N(C)CC(=O)Nc2ccc3c(c2)OCCO3)cc1OC | 0.96 (inactive) |
| COc1ccc(C(c2nnnn2Cc2cccs2)N2CCN(c3ccccc3)CC2)cc1OC (configuration not stated) | -3.47 (active) |
| CC(C)=C1C2CCC1C1C(=O)N(NC(=O)c3ccco3)C(=O)C21 (configuration not stated) | 1.15 (inactive) |
| Cc1nn(-c2ccccc2)c(C)c1C(=O)OCC(=O)NC(=O)NC1CCCCC1 | -3.49 (active) |
| COc1ccc(N(CC(=O)N/N=C/c2cccs2)S(=O)(=O)c2ccc(OC)c(OC)c2)cc1 | -2.54 (inactive) |
| CC(C)CN(C(=O)CN1CCN(S(=O)(=O)c2ccccc2)CC1)c1c(N)n(CC(C)C)c(=O)[nH]c1=O | 0.05 (inactive) |
| N#CC1=C(N)N(c2ccccc2)C2=C(C(=O)CCC2)C1c1ccccc1 (configuration not stated) | -0.02 (inactive) |
| OC(COCc1ccco1)CN1CCN(c2ccccc2)CC1 (configuration not stated) | 1 (inactive) |
| C=CCNC(=O)c1ccccc1NC(=O)c1ccc(Cl)c(S(=O)(=O)Nc2cccc(C)c2C)c1 | -3.05 (active) |
| O=C(NC(=S)NC1CCSC1=O)c1ccccc1F (configuration not stated) | 2.45 (inactive) |
| Cc1nc(SCC(=O)c2ccccc2)c([N+](=O)[O-])[nH]1 | -0.67 (inactive) |
| Cc1cc(C)c2[nH]c(=O)c(C(c3nnnn3Cc3ccc4c(c3)OCO4)N3CCCC3)cc2c1 (configuration not stated) | 0.33 (inactive) |
| Cc1cccc(N2CCN(C(c3ccc(N(C)C)cc3)c3nnnn3C(C)(C)C)CC2)c1C (configuration not stated) | 0.72 (inactive) |
| C=CCn1c(SCC(=O)Nc2nc3ccccc3s2)nnc1-c1ccccc1O | -3.16 (active) |
| CCOc1ccc(/C=N/OCC(=O)NCc2cccs2)cc1 | 0.26 (inactive) |
| CCOC(=O)c1ccc(N/C(=N/S(=O)(=O)c2ccccc2)c2ccccc2)cc1 | -1.09 (inactive) |
| O=c1c(-c2ccc3c(c2)OCCO3)c(C(F)(F)F)oc2cc(O)cc(O)c12 | -1.19 (inactive) |
| COc1ccc2[nH]cc(/C=C(/C#N)S(=O)(=O)c3ccccc3)c2c1 | -3.31 (active) |
| COC(=O)[C@H]1Cc2cnoc2C[C@]1(C)C(=O)O | 1.39 (inactive) |
| Cc1ccnc(NC(=O)c2ccoc2C)c1 | 0.21 (inactive) |
| C=CCn1c(CSc2nc3ccccc3s2)nnc1SCC(=O)NCc1ccco1 | 0.84 (inactive) |

| SMILES | z-score |
| --- | --- |
| O=S(=O)(NCCc1ccncc1)c1ccccc1 | 0.43 (inactive) |
| CCOC(=O)N/N=C/c1cn(Cc2ccccc2Cl)c2ccccc12 | -1.11 (inactive) |
| COc1ccc(S(=O)(=O)N2CCCCC2)cc1Br | -0.87 (inactive) |
| CCOc1ccc(Br)cc1S(=O)(=O)Nc1cccc(S(=O)(=O)N(CC)CC)c1 | 1.18 (inactive) |
| CCOC(=O)CNC(=O)CSc1nnnn1-c1cc(C)ccc1C | -0.31 (inactive) |
| CC(C)(C)C1CCC(=NNC(=O)c2cc(-c3ccccc3)n[nH]2)CC1 (configuration not stated) | 0.56 (inactive) |
| Cc1ccc(N(Cc2ccc(C(=O)Nc3ccccc3C(=O)NCc3ccco3)cc2)S(C)(=O)=O)cc1C | -3.96 (active) |
| O=C(N/N=C/c1cccc([N+](=O)[O-])c1)C1CC(=O)N(c2ccc(Br)cc2)C1 (configuration not stated) | 0.31 (inactive) |
| Cc1ccccc1-c1nnc(SCC(=O)NCc2ccc3c(c2)OCO3)n1C | 0.49 (inactive) |
| CCC(C)(C)n1nnnc1C(c1cccs1)N1CCN(c2nc3ccccc3s2)CC1 (configuration not stated) | -3.48 (active) |
| Cc1ccc2c(CC(=O)NCc3cccs3)coc2c1 | -0.4 (inactive) |
| Cc1cccc(NC(=O)COc2ccccc2C)n1 | 0.47 (inactive) |
| O=c1oc2cc(O)ccc2cc1-c1ccc(F)cc1 | -0.5 (inactive) |
| CCSc1nc(-c2ccc(OC)cc2)cc(-c2ccc(OC)cc2)c1C#N | -1.07 (inactive) |
| O=C(Cc1c[nH]c2ccccc12)N/N=C/c1cccc(F)c1 | -0.81 (inactive) |
| CSCCC(NC(=O)COc1ccccc1)C(=O)Nc1ccc(C)cc1 (configuration not stated) | 0.49 (inactive) |
| O=C(NCCc1ccccc1)C1CCN(S(=O)(=O)c2ccc(Br)s2)CC1 | 0.91 (inactive) |
| O=C(COC(=O)c1ccccc1SCC(=O)NC1CCCCC1)NC1CCCCC1 | 1.77 (inactive) |
| CCc1ccc(NC(=O)c2ccc(Cn3cc([N+](=O)[O-])cn3)cc2)cc1 | -0.1 (inactive) |
| Cc1ccc(-n2c(SCC(=O)NCc3ccc4c(c3)OCO4)nnc2-c2cccnc2)c(C)c1 | -4.03 (active) |
| CC1=NN(Cc2ccccc2)C(=O)/C1=C/c1ccc(N(C)C)cc1 | -1.29 (inactive) |
| COc1ccc(-c2nnc(SCc3cccnc3)o2)cc1 | -0.08 (inactive) |
| CC(=O)CCC(=O)c1ccc2ccccc2c1 | 1.48 (inactive) |

| SMILES | z-score |
| --- | --- |
| CCOC(=O)c1cc2cc(-c3c(C(=O)OCC)oc4cc(O)cc(O)c4c3=O)ccc2o1 | -3.6 (active) |
| Cc1ccc(OC(=O)c2cc3ccccc3o2)cc1 | 0.88 (inactive) |
| COC(=O)c1cn(CC(=O)NCc2cccs2)c2ccccc12 | -0.4 (inactive) |
| c1ccc(-c2cc(-c3nnc4sc(-c5ccccn5)nn34)[nH]n2)cc1 | -3.26 (active) |
| CC(=O)Nn1cc2c(=O)n(C)c(=O)n(C)c2c1 | 1.08 (inactive) |
| C=CCn1c(SCC(=O)NCc2ccccc2)nnc1-c1cc(Br)ccc1O | -0.9 (inactive) |
| Cc1cccc(-n2c(C)cc(/C=N\NC(=O)c3cccs3)c2C)c1 | -0.91 (inactive) |
| Cc1ccc(C(=O)C(=S)N2CCOCC2)cc1 | -0.25 (inactive) |
| CC(C)(C)n1nnnc1C(c1ccc(F)cc1)N1CCN(Cc2ccc3c(c2)OCO3)CC1 (configuration not stated) | -0.6 (inactive) |
| Cc1ccc(C(=O)N2CC(=O)Nc3ccccc32)o1 | -0.11 (inactive) |
| COC(=O)c1ccc(C(=O)Nc2cc(Cl)ccc2Cl)cc1NC(=O)c1ccccc1C | 0.09 (inactive) |
| O=C(NC(=S)Nc1ccc(NC(=O)c2cccs2)cc1)c1ccc([N+](=O)[O-])cc1 | 0.61 (inactive) |
| COc1ccc(/C=C/C(=O)Nc2ccc3c(c2)OCCO3)cc1OC | -0.25 (inactive) |
| Cc1nn(CC(=O)Nc2ccc(N(C)C)cc2)c(C)c1[N+](=O)[O-] | -0.87 (inactive) |
| CC(NC(=O)C(=O)NN=C1CCC(C(C)(C)C)CC1)c1ccccc1 (configuration not stated) | -0.32 (inactive) |
| CC(=O)c1c(O)cc2n(c1=O)-c1ccc(Cl)cc1C2(C)C | -0.76 (inactive) |
| CS(=O)(=O)N(Cc1ccccc1)c1ccc(C(=O)NN=C2CCCCCC2)cc1 | -0.45 (inactive) |
| Cc1nc(-c2ccccc2)sc1C(=O)/C=C/c1ccccc1 | -0.6 (inactive) |
| CS(=O)(=O)N(Cc1ccc(Cl)cc1)c1ccc(C(=O)NCCSCc2ccco2)cc1 | 0.47 (inactive) |
| N#Cc1c(/N=C/N2CCCC2)oc(-c2ccccc2)c1-c1ccccc1 | -2.56 (inactive) |
| N#C/C(=C\c1ccc(N2CCOCC2)o1)C(=O)N1CCOCC1 | 0.12 (inactive) |
| COc1ccc(C(c2nnnn2C2CCCCC2)N2CCN(c3ccccc3F)CC2)cc1 (configuration not stated) | -2.56 (inactive) |
| Cc1ccc(C(=O)N/C(=C/c2cccnc2)C(=O)O)cc1 | 0.41 (inactive) |
